Bioassay records: PubChem, National Center for Advancing Translational Sciences (NCATS)
In the library only some 6.3% were active in any assay of this set; here they are far more common.
TGFb SMAD3 inh = TGF-b pathway inhibition. HepG2 CAGA-GFP TGF-b/SMAD3 reporter, GFP fluorescence, 18 h; TGF-beta stimulated, 500 pg/mL final. Potency, µM (top dose mostly 46.1 µM), for the others: at the top dose activity, negative = inhibition, most hits filed as inhibitors. 410,000 tested, 1.2% active. AID 588855; also: % is scaled to controls: 0 for no effect and ±100 for the full control effect; nearly all actives have a fitted effect of over 65% in size
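Smad-responsive CAGA-GFP expression was quantified in HEPG2 cells exposed to compounds and 500 pg/mL final TGF-beta for 18 h at 37 degrees C; unstimulated wells defined full inhibition.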
ATXN2 expr inh = inhibitors of ATXN2 expression. 360,000 tested, 0.72% active. Potency, µM (doses to about 57 µM), for inactives: at the highest dose activity change, negative = inhibition, actives largely listed as inhibitors. HEK-293 ATXN2-luciferase reporter, luminescence, 24 h; also: % is scaled to controls: 0 for no effect and ±100 for the full control effect; nearly all actives have a fitted effect of over 55% in size
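qHTS (up to 57 uM final) was run with 24 h compound exposure of reporter cells at 37 °C. Each well was multiplexed: SteadyGlo luminescence measured ATXN2-luciferase expression after a fluorogenic Gly-Phe-AFC viability readout (25 uM final).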
HepG2 tox-1 = counter-screen for TGF-b inhibitors: cytotoxicity in HepG2 cells; HepG2 CAGA-GFP viability, ATP luminescence, 18 h; Potency, µM (series often up to 46.1 µM), for the others: top-dose activity change, negative = cytotoxicity, actives largely listed as cytotoxic; 410,000 tested, 0.76% active; AID 588856
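CellTiter-Glo luminescence gave cytotoxicity after 18 hours at 37 degrees C. The cells were HepG2 CAGA-GFP in 1% FBS DMEM, stimulated with 500 pg/mL TGF-beta after compound addition. %Activity was normalised to no-cell wells (complete cell-killing) and DMSO (no toxicity), and curves were fitted and classified.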
RORgamma inh = blocks mouse ROR gamma transcriptional activity | P51450 | Drosophila S2 Gal4-RORgamma UAS-luciferase reporter, 20 h | Potency, µM (highest dose often 53.6 µM), for the others: at the highest dose activity change, negative = inhibition, hits mostly inhibitors | 310,000 tested, 5.4% active | AID 2551; also: % is scaled to controls: 0 for no effect and ±100 for the full control effect; nearly all actives have a fitted effect of over 60% in size
Target sequence (P51450 whole entry, looked up, the tested form may be a part): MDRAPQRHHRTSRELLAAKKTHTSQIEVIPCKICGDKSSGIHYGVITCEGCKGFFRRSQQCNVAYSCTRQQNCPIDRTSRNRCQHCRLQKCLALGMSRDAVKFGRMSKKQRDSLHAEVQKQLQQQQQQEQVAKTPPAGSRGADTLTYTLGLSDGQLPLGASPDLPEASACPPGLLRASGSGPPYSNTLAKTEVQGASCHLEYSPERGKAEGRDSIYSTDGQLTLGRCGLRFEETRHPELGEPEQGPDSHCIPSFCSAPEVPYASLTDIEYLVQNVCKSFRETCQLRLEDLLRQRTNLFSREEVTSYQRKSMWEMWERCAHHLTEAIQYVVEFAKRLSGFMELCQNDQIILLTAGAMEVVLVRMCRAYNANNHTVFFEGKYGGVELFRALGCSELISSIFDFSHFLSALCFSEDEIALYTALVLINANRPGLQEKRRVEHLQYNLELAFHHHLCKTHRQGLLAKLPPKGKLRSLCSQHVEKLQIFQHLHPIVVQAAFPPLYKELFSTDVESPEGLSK
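In this cell-based reporter format, copper sulfate (700 uM final) drives Gal4–ROR gamma fusion expression from a metallothionein promoter in Drosophila Schneider cells; compounds preincubated 1 hr, reporter read after 20 hr at ambient temperature.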
Gal4-VP16 FLuc = inhibits Gal4-VP16 luciferase reporter, ROR gamma counter-screen; Drosophila S2 Gal4-VP16 UAS-luciferase, luminescence, 20 h; Potency, µM (series often up to 53.6 µM), for inactives: at the highest dose activity, negative = inhibition, usual class: inhibitors; 310,000 tested, 3.5% active; AID 2546;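 also: Gal4-VP16 expression switched on by copper sulfate through the metallothionein promoter; % is scaled to controls: 0 for no effect and ±100 for the full control effect; nearly all actives have a fitted effect of over 50% in size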
S2 tox = cell viability loss in ATXN counter-screen; S2 cells (HEK-293 line with an ATXN2-luciferase reporter) viability, CellTiter-Fluor protease fluorescence, 24 h; Potency, µM (top dose mostly 56.7 µM), most hits filed as cytotoxic; AID 651635; 400,000 tested, 0.49% active; also: nearly all actives have a fitted effect of over 40% in size
TGFb confirm = TGF-b pathway inhibition, cherry-pick retest; 1,600 tested, 63% active; shares compounds with TGFb SMAD3 inh; Potency, µM (series often up to 46.1 µM), inactives show at the top dose activity, negative = inhibition, hits mostly inhibitors; HepG2 CAGA-GFP TGF-b reporter, GFP fluorescence, 18 h; cells stimulated with TGF-beta, 500 pg/mL; also: % is scaled to controls: 0 for no effect and ±100 for the full control effect; nearly all actives have a fitted effect of over 65% in size
HepG2 tox-2 = HepG2 cytotoxicity, TGF-b inhibitor counterscreen; shares compounds with TGFb SMAD3 inh; HepG2 CAGA-GFP viability, ATP luminescence, 18 h; cells stimulated with TGF-beta, 500 pg/mL; Potency, µM (series often up to 46.1 µM), for inactives: at the highest dose activity, negative = cytotoxicity, usual class: inhibitors; 1,600 tested, 27% active; also: % is scaled to controls: 0 for no effect and ±100 for the full control effect; nearly all actives have a fitted effect of over 70% in size
CCL64 TGFb inh = TGF-b inhibition, CCL64 orthogonal assay; shares compounds with TGFb SMAD3 inh; 1,600 tested, 41% active; AID 720536; Potency, µM (highest dose often 46.1 µM), for inactives: at the highest dose activity, negative = inhibition, actives largely listed as inhibitors; CCL64 CAGA-GFP reporter, TGF-b stimulated, GFP fluorescence, 18 h; also: nearly all actives have a fitted effect of over 65% in size
COP TGFb inh = validation of TGF-b inhibitors in HepG2 COP promoter reporter. shares compounds with TGFb SMAD3 inh. HepG2 COP-GFP TGF-b reporter, GFP fluorescence, 18 h; cells stimulated by added recombinant TGF-beta. Potency, µM (doses to about 46.1 µM), inactives show at the top dose activity, negative = inhibition, most hits filed as inhibitors. 1,600 tested, 3% active. AID 720537; also: nearly all actives have a fitted effect of over 70% in size
Numbers without * were called inactive; i = inactive; ? = inconclusive; . = not tested or not shown. Calls follow the shape of the dose curve; as a rule, active = well fitted curve in the direction sought with a large enough effect; inconclusive = small, poorly fitted or top-dose-only effect, or another doubt; inactive = no such curve, though single readings can be large; an effect the other way counts as inactive or inconclusive. Potency is read from the fitted curve at half-maximal effect.

SMILES | TGFb SMAD3 inh | ATXN2 expr inh | HepG2 tox-1 | RORgamma inh | Gal4-VP16 FLuc | S2 tox | TGFb confirm | HepG2 tox-2 | CCL64 TGFb inh | COP TGFb inh
Cc1noc(Cn2c(=O)c3ccccc3n(CC(=O)Nc3cccc(Cl)c3C)c2=O)n1 | -3% | . | -10% | . | . | . | . | . | . | .
C#Cc1ccc(NC(=O)C2(C)CCN2C(=O)c2ccccc2CCc2ccccc2)cc1 (configuration not stated) | ? | -22% | -27% | . | . | i | ? | -13% | ? | 2%
CCN(c1ccccc1)S(=O)(=O)c1cc(C(=O)Nc2cccc(Cl)c2)ccc1F | 10µM* | -38% | -25% | 14% | -19% | ? | 9.2µM* | ? | 15µM* | 58%
CCOc1cc(/C=C\[N+](=O)[O-])ccc1OCC(=O)Nc1ccccc1C | 7.9µM* | . | 8.9µM* | 1.1µM* | 1.8µM* | ? | 2.9µM* | 8.2µM* | 2.9µM* | ?
c1ccc(CNc2ccnc(-c3cccnc3)n2)cc1 | . | . | . | 49% | -13% | . | . | . | . | .
Oc1ccc(/C=N/n2c(COc3ccccc3)n[nH]c2=S)cc1O | -12% | -29% | -20% | -28% | -4% | i | . | . | . | .
Nc1ncnc2c(C3OC(CO)C(O)C3O)scc12 (configuration not stated) | -122% | ? | -86% | . | . | ? | 0.016µM* | 0.073µM* | 0.92µM* | 42%
Cc1nc(-n2nc(C)c(Cc3ccccc3Cl)c2C)sc1C(=O)N1CCC(C)CC1 | -34% | . | -2% | . | . | . | . | . | . | .
Cc1cc(/C=N/NC(N)=S)c(C)n1-c1cccc(Cl)c1 | 11µM* | -19% | -19% | 2.8µM* | 10µM* | ? | 15µM* | -24% | 16µM* | 44%
COc1ncc2nc(-c3cn(C)c4ccccc34)c(=O)n(C[C@H]3CCCO3)c2n1 | . | . | . | -11% | -3% | . | . | . | . | .
O=C(CCC1N=C2c3ccccc3N=C(SCc3ccccc3Cl)N2C1=O)NCCc1ccccc1 (configuration not stated) | -1% | 8% | -4% | . | . | i | . | . | . | .
Cc1cccc(N(C)S(=O)(=O)c2ccc(-c3cnc(C4CC4)o3)cc2)c1 | 7.9µM* | . | -2% | -2% | -8% | ? | 4.6µM* | ? | 6.5µM* | 30%
COc1cccc(C2C3=C(N=c4s/c(=C\c5cccc(O)c5)c(=O)n42)c2ccccc2CC3)c1OC (configuration not stated) | 18µM* | 0% | -27% | 7% | -11% | i | 5.8µM* | ? | 2.9µM* | 31%
NC(=S)N/N=C\c1c(OCc2ccccc2Cl)ccc2ccccc12 | 6.3µM* | ? | -5% | 1.1µM* | 3.2µM* | i | 5.8µM* | ? | 8.2µM* | 34%
CCN(C(=O)CCS(=O)(=O)c1cc2c(cc1C)NC(=O)CO2)c1cccc(C)c1 | 26% | -3% | -12% | . | . | i | . | . | . | .
COC(=O)[C@@]1(Cc2ccc(OC)cc2)[C@H]2c3cc(C(=O)N4CCCC4)n(Cc4c(CO)[nH]cc(C)c4=O)c3C[C@H]2CN1C(=O)c1ccccc1 | ? | 0% | -1% | 24% | -17% | i | -14% | -1% | 0% | -3%
CCOc1ccccc1NC(=O)C(=O)c1cc(C)n(-c2cccc(C)c2C)c1C | ? | 9% | -49% | . | . | i | . | . | . | .
CC(=O)N1CCN(c2ccc(NC(=O)c3ccc([N+](=O)[O-])o3)cc2Cl)CC1 | 6.3µM* | -36% | i | -27% | ? | ? | 4.6µM* | 18µM* | 12µM* | -28%
CC(=O)NC12CC3CC(C1)CC(C(=O)OCC(=O)c1cc(C)n(C)c1C)(C3)C2 | 3% | 4% | -23% | . | . | i | . | . | . | .
NC(=O)CC(NC(=O)Cc1ccc(Br)cc1)c1ccc(N2CCN(c3ccccn3)CC2)c([N+](=O)[O-])c1 (configuration not stated) | 7.9µM* | ? | -58% | 2% | -2% | ? | ? | ? | 0% | 0%
Oc1ccc(Nc2nc(-c3ccc(O)cc3)cs2)cc1 | 20% | 92% | -13% | 37% | 4% | i | . | . | . | .
Cc1cccc(CNc2ccc(C(CC(N)=O)NC(=O)Cc3cccc4ccccc34)cc2[N+](=O)[O-])c1 (configuration not stated) | ? | -30% | -17% | 17% | 3% | ? | ? | ? | 1.6µM* | -25%
CC(NC(=O)C1CCN(CCOc2ccc(Cl)cc2)CC1)c1cccc2ccccc12 (configuration not stated) | 6.3µM* | ? | 11µM* | . | . | ? | 26µM* | 18µM* | ? | -27%
CCc1ccc(CCC(=O)Nc2nccs2)o1 | 1% | 11% | -3% | -26% | 4% | i | . | . | . | .
NC(=O)CC(NC(=O)Cc1cccc2ccccc12)c1ccc(N2CCC(Br)CC2)c([N+](=O)[O-])c1 (configuration not stated) | 13µM* | ? | -28% | 3% | 9% | ? | ? | -12% | ? | -5%
C[C@@]12C(=O)N(c3ccc(C(F)(F)F)cc3)C(=O)N1[C@@H]1c3ccccc3OC[C@@H]1[C@H]2c1ccccc1 | 3% | 1% | -29% | ? | -18% | i | . | . | . | .
COc1ccc(-c2c(C(F)(F)F)[nH]n3c(=O)cc(-c4ccccc4)nc23)cc1 | ? | -4% | -62% | 8% | -5% | . | 16µM* | 16µM* | 8.2µM* | 34%
